Laboratory results published in the supplement of paper PMC9694430.

Assays:
Test in all cases: thermal shift delta Tm vs DMSO control; higher = stronger stabilization (binding)
Settings in all cases: 12.5 µM; protein concentration 2 µM
LOC_OS01G01410-cb001 = tested on: LOC_OS01G01410-cb001
Outline: (§1)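 Heating from 25°C to 95°C at 0.05°C/s, fluorescence was recorded for 19.5 μl wells of 2 μM E. coli-expressed, purified rice kinase domain in 100 mM potassium phosphate pH 7.5, 150 mM NaCl, 10% glycerol and 5 × SYPRO Orange with compound in DMSO. Boltzmann fits gave melting temperatures for this differential scanning fluorimetry assay. The shift reported is the mean of three replicates against the DMSO-only protein.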

LOC_OS01G02750-cb003 = tested on: LOC_OS01G02750-cb003
Outline: as §1

LOC_OS01G10900-cb004 = tested on: LOC_OS01G10900-cb004
Outline: as §1

LOC_OS01G13800-cb001 = tested on: LOC_OS01G13800-cb001
Outline: as §1

LOC_OS01G14860-cb001 = tested on: LOC_OS01G14860-cb001
Outline: as §1

LOC_OS01G21960-cb002 = tested on: LOC_OS01G21960-cb002
Outline: as §1

LOC_OS01G39600-cb002 = tested on: LOC_OS01G39600-cb002
Outline: as §1

LOC_OS01G48390-cb002 = tested on: LOC_OS01G48390-cb002
Outline: as §1

LOC_OS01G52050-cb004 = tested on: T1, LOC_OS01G52050-cb004
T1 sequence (whole entry): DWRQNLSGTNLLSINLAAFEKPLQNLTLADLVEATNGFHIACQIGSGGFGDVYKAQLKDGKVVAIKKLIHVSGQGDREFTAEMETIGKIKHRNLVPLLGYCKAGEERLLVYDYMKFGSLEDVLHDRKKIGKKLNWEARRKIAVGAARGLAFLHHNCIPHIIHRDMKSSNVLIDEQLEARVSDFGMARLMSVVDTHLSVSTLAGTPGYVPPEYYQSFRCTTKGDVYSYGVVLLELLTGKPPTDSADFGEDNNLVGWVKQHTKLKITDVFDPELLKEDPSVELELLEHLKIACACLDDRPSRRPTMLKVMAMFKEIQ
Outline: as §1

LOC_OS01G57100-cb003 = tested on: LOC_OS01G57100-cb003
Outline: as §1

LOC_OS01G60330-cb001 = tested on: LOC_OS01G60330-cb001
Outline: as §1

LOC_OS01G60700-cb002 = tested on: LOC_OS01G60700-cb002
Outline: as §1

LOC_OS01G67340-cb003 = tested on: LOC_OS01G67340-cb003
Outline: as §1

LOC_OS01G70970-cb002 = tested on: LOC_OS01G70970-cb002
Outline: as §1

LOC_OS02G07810-cb001 = tested on: LOC_OS02G07810-cb001
Outline: as §1

LOC_OS02G08530-cb003 = tested on: LOC_OS02G08530-cb003
Outline: as §1

LOC_OS02G14120-cb001 = tested on: LOC_OS02G14120-cb001
Outline: as §1

LOC_OS02G17970-cb001 = tested on: LOC_OS02G17970-cb001
Outline: as §1

LOC_OS01G63280-cb003 = tested on: LOC_OS01G63280-cb003
Outline: as §1

LOC_OS01G51400-cb002 = tested on: LOC_OS01G51400-cb002
Outline: as §1
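Also: purified Escherichia coli-expressed rice kinase domain construct.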

| SMILES | thermal shift delta Tm (LOC_OS01G01410-cb001) [°C] | thermal shift delta Tm (LOC_OS01G02750-cb003) [°C] | thermal shift delta Tm (LOC_OS01G10900-cb004) [°C] | thermal shift delta Tm (LOC_OS01G13800-cb001) [°C] | thermal shift delta Tm (LOC_OS01G14860-cb001) [°C] | thermal shift delta Tm (LOC_OS01G21960-cb002) [°C] | thermal shift delta Tm (LOC_OS01G39600-cb002) [°C] | thermal shift delta Tm (LOC_OS01G48390-cb002) [°C] | thermal shift delta Tm (LOC_OS01G52050-cb004) [°C] | thermal shift delta Tm (LOC_OS01G57100-cb003) [°C] | thermal shift delta Tm (LOC_OS01G60330-cb001) [°C] | thermal shift delta Tm (LOC_OS01G60700-cb002) [°C] | thermal shift delta Tm (LOC_OS01G67340-cb003) [°C] | thermal shift delta Tm (LOC_OS01G70970-cb002) [°C] | thermal shift delta Tm (LOC_OS02G07810-cb001) [°C] | thermal shift delta Tm (LOC_OS02G08530-cb003) [°C] | thermal shift delta Tm (LOC_OS02G14120-cb001) [°C] | thermal shift delta Tm (LOC_OS02G17970-cb001) [°C] | thermal shift delta Tm (LOC_OS01G63280-cb003) [°C] | thermal shift delta Tm (LOC_OS01G51400-cb002) [°C] |
| --- | --- | --- | --- | --- | --- | --- | --- | --- | --- | --- | --- | --- | --- | --- | --- | --- | --- | --- | --- | --- |
| FC(F)(F)c1ccc(Nc2nc3ccc(Oc4ccnc(-c5ncc(C(F)(F)F)[nH]5)c4)cc3[nH]2)cc1 [Raf265 derivative] | 2.22 | 8.8 | 2.77 | 3.55 | 4.58 | 3.8 | 6.13 | 4.75 | 8.78 | 1.09 | 1.86 | -0.31 | 0.26 | 1.67 | 2.01 | 0.35 | 0.25 | 2.16 |  |  |
| O=C(O)c1cc(O)c2c(c1)[C@@H]([C@H]1c3cc(C(=O)O)cc(O)c3C(=O)c3c(O[C@@H]4O[C@H](CO)[C@@H](O)[C@H](O)[C@H]4O)cccc31)c1cccc(O[C@@H]3O[C@H](CO)[C@@H](O)[C@H](O)[C@H]3O)c1C2=O [Sennoside B] | 4.96 | 27.3 | 6.66 | 2.08 | 4.72 | 3.52 |  | 4.78 | 8.22 | 5.41 |  | 2.73 |  | 1.98 | 0.69 | 0.42 | 0.03 | 3.25 | 19.9 |  |
| Cn1c(Nc2ccc(C(F)(F)F)cc2)nc2cc(Oc3ccnc(-c4ncc(C(F)(F)F)[nH]4)c3)ccc21 | 2.71 | 15.5 | 2.13 | 3.67 | 5.02 | 4.72 | 5.68 | 4.18 | 6.02 | 4.82 | 16.6 | 0.58 | 1.4 | 1.63 | 3.92 | 0.26 | 0.77 | 2.38 | 24.5 |  |
| O=C(NCc1cccc(O)c1)Nc1nc(-c2ccncc2)cs1 | 1 | 1.02 | 0.6 | -0.25 | 1.72 | 1.09 |  | 1.48 | 1.09 | 0.7 | 0.56 | 1.38 | 0.16 | 0.57 | 1.03 | 1.04 | 0.87 | 0.34 | -0.09 | 0.4 |
| COc1cc2ncnc(Nc3ccc(F)c(Cl)c3)c2cc1NC(=O)/C=C/CN1CCCCC1 | 1.07 | 1.4 | 1.7 | 0.04 | 0.18 | 1.27 | -0.71 | 0.7 | 0.74 | 2.23 | 2.36 | 1.39 | 1.76 | 0.52 | 1.55 | 1.7 | 0.41 | 1.92 | 0.37 | 0.66 |
| CS(=O)(=O)CCNCc1ccc(-c2ccc3ncnc(Nc4ccc(OCc5cccc(F)c5)c(Cl)c4)c3c2)o1 [Lapatinib] | 3.23 | 7.61 | 1.97 | 0.94 | 1.79 | 2.25 | 3.93 | 1.79 | 6.04 | 3.37 | 6.75 | 1.03 | 1.58 | 1.28 | 1.88 | 1.24 | 0.15 | 1.82 |  | 1.92 |
| O=C(Nc1ccc(-c2ccnc(Nc3ccc(N4CCOCC4)cc3)n2)cc1)C1CCCN1 (stereo not given) | -0.35 | -0.13 | 0.59 | -0.02 | 1.14 | 1.5 |  | 0.45 | 0.51 | 0.26 | 0.51 | 1.22 | -0.06 | 0.39 | 0.59 | 0.66 | 3.38 | 0.54 | 0.08 | 0.18 |
